# From the supplement of paper PMC9023506
# Where a name gives a salt, the structure may show the parent alone.
# Test system: Danio rerio larvae (5 dpf)
# Test: excitability to 1-s acoustic pulses, difference vs DMSO (percentage points (treated minus DMSO)); higher = more of the behaviour than the DMSO vehicle control
# Settings: 10 µM; exposure time: 3 h pre-incubation + 3 h imaging
# Procedure: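 5-dpf wild-type zebrafish larvae were imaged in 96-well plates. They were treated with 190 Tocris FDA-approved drugs at 10 µM (1 µl/ml DMSO) for 3 h before and 3 h during imaging at 28.5 °C, 48 larvae per drug. Automated image analysis gave % time moving and optomotor responses. Values are drug group mean minus DMSO vehicle mean (n=844), in percentage points, for 10 behaviours.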
row,Compound,excitability to 1-s acoustic pulses
1,CNS(=O)(=O)Cc1ccc2[nH]cc(CCN(C)C)c2c1 [Sumatriptan succinate],-8.18
2,Cc1nc(-c2ccc(OCC(C)C)c(C#N)c2)sc1C(=O)O [Febuxostat],-0.372
3,CC(C)CN(C[C@@H](O)[C@H](Cc1ccccc1)NC(=O)O[C@H]1CO[C@H]2OCC[C@H]21)S(=O)(=O)c1ccc(N)cc1 [Darunavir],-1.74
4,CNC(=O)c1ccccc1Sc1ccc2c(/C=C/c3ccccn3)n[nH]c2c1 [Axitinib],1.46
5,CCC(C)(C)C(=O)O[C@H]1C[C@@H](C)C=C2C=C[C@H](C)[C@H](CC[C@@H]3C[C@@H](O)CC(=O)O3)[C@H]21 [Simvastatin],8.31
6,CC/C(=C(\c1ccccc1)c1ccc(OCCN(C)C)cc1)c1ccccc1 [Tamoxifen citrate],4.58
7,Cc1nnc(C(C)C)n1C1C[C@H]2CC[C@@H](C1)N2CC[C@H](NC(=O)C1CCC(F)(F)CC1)c1ccccc1 (stereo in doubt) [Maraviroc],8.65
8,CC1(C)O[C@@H]2[C@@H](CO[C@@]3(COS(N)(=O)=O)OC(C)(C)O[C@@H]23)O1 [Topiramate],4.36
9,COc1cc2nccc(Oc3ccc(NC(=O)C4(C(=O)Nc5ccc(F)cc5)CC4)cc3)c2cc1OC,17.1
10,C#C[C@]1(O)CC[C@H]2[C@@H]3CCC4=CC(=O)CC[C@@H]4[C@H]3CC[C@@]21CC [Levonorgestrel],1.14
11,O=C1CCc2ccc(OCCCCN3CCN(c4cccc(Cl)c4Cl)CC3)cc2N1 [Aripiprazole],16.5
12,CCOC(=O)C1=C(C)NC(C)=C(C(=O)OC)C1c1cccc(Cl)c1Cl (stereo not given) [Felodipine],-13.3
13,OCCOCCN1CCN(C2=Nc3ccccc3Sc3ccccc32)CC1 [Quetiapine hemifumarate],9.86
14,O=C(Nc1c(Cl)cncc1Cl)c1ccc(OC(F)F)c(OCC2CC2)c1 [Roflumilast],16.7
15,Cc1ccc(NC(=O)c2ccc(CN3CCN(C)CC3)cc2)cc1Nc1nccc(-c2cccnc2)n1 [Imatinib mesylate],12.7
16,O=C1CCc2cc(OCCCCc3nnnn3C3CCCCC3)ccc2N1 [Cilostazol],6.57
17,COc1cc2nc(N3CCN(C(=O)C4COc5ccccc5O4)CC3)nc(N)c2cc1OC (stereo not given) [Doxazosin mesylate],20.8
18,C[C@@H]1C[C@H]2[C@@H]3CCC4=CC(=O)C=C[C@]4(C)[C@@]3(F)[C@@H](O)C[C@]2(C)[C@@]1(O)C(=O)CO [Dexamethasone],-5.75
19,CN[C@H]1CC[C@@H](c2ccc(Cl)c(Cl)c2)c2ccccc21 [Sertraline hydrochloride],8.5
20,CC(=O)O[C@H]1C(=O)[C@@]2(C)[C@H]([C@H](OC(=O)c3ccccc3)[C@]3(O)C[C@H](OC(=O)[C@H](O)[C@@H](NC(=O)c4ccccc4)c4ccccc4)C(C)=C1C3(C)C)[C@]1(OC(C)=O)CO[C@@H]1C[C@@H]2O [Taxol],-0.779

row,Compound,excitability to 1-s acoustic pulses
1,Cc1ccc(N(CC2=NCCN2)c2cccc(O)c2)cc1 [Phentolamine Mesylate],15.7
2,CN(CCOc1ccc(NS(C)(=O)=O)cc1)CCc1ccc(NS(C)(=O)=O)cc1 [Dofetilide],4.42
3,Clc1ccc(COC(Cn2ccnc2)c2ccc(Cl)cc2Cl)c(Cl)c1 (stereo not given) [Miconazole nitrate],-0.632
4,NS(=O)(=O)c1cc(C(=O)O)c(NCc2ccco2)cc1Cl [Furosemide],0.211
5,O=c1n(CCCN2CCN(c3cccc(Cl)c3)CC2)nc2ccccn12 [Trazodone hydrochloride],18.6
6,CN(CCOc1ccc(CC2SC(=O)NC2=O)cc1)c1ccccn1 (stereo not given) [Rosiglitazone],15
7,CC1CNc2c(cccc2S(=O)(=O)N[C@@H](CCCNC(=N)N)C(=O)N2CC[C@@H](C)C[C@@H]2C(=O)O)C1 (stereo not given in full) [Argatroban],0.477
8,Nc1nc2[nH]cc(CCc3ccc(C(=O)N[C@@H](CCC(=O)O)C(=O)O)cc3)c2c(=O)[nH]1 [Pemetrexed],2.29
9,CC(C)C(=O)OCC(=O)[C@@]12O[C@H](C3CCCCC3)O[C@@H]1C[C@H]1[C@@H]3CCC4=CC(=O)C=C[C@]4(C)[C@H]3[C@@H](O)C[C@@]12C [Ciclesonide],4.96
10,CN1CCN(CCCN2c3ccccc3Sc3ccc(Cl)cc32)CC1 [Prochlorperazine dimaleate],23.6
11,CCCc1nc2c(C)cc(-c3nc4ccccc4n3C)cc2n1Cc1ccc(-c2ccccc2C(=O)O)cc1 [Telmisartan],12.8
12,CN1CC(=O)N2[C@H](c3ccc4c(c3)OCO4)c3[nH]c4ccccc4c3C[C@@H]2C1=O [Tadalafil],4.84
13,CN1CC[C@@H](NC(=O)Nc2ccc(C#N)cc2)C[C@@H]1c1nc2ccccc2[nH]1,7.99
14,CC(C)c1nc(CN(C)C(=O)N[C@H](C(=O)N[C@@H](Cc2ccccc2)C[C@H](O)[C@H](Cc2ccccc2)NC(=O)OCc2cncs2)C(C)C)cs1 [Ritonavir],7.52
15,COc1c(C)c2c(c(O)c1C/C=C(\C)CCC(=O)OCCN1CCOCC1)C(=O)OC2 [Mycophenolate mofetil],0.817
16,O=C(c1ccc(OCCN2CCCCC2)cc1)c1c(-c2ccc(O)cc2)sc2cc(O)ccc12 [Raloxifene hydrochloride],9.93
17,OC(c1cc(C(F)(F)F)nc2c(C(F)(F)F)cccc12)C1CCCCN1 (stereo not given) [Mefloquine hydrochloride],14
18,CC(C)(C(=O)O)c1ccc(C(O)CCCN2CCC(C(O)(c3ccccc3)c3ccccc3)CC2)cc1 (stereo not given) [Fexofenadine hydrochloride],-6.48
19,Nc1nc(NC2CC2)c2ncn([C@H]3C=C[C@@H](CO)C3)c2n1 [Abacavir hemisulfate],-1.97
20,CC(C)COCC(CN(Cc1ccccc1)c1ccccc1)N1CCCC1 (stereo not given) [Bepridil hydrochloride],15
